This passage reports Potency results from PubChem BioAssay (NCATS).

Inconclusive results are not listed. Entries that show only a call come without a potency. The source made the active and inactive calls. The call rests on the fitted dose curve; in most records, active means well fitted inhibition curve with a large enough effect; inconclusive means small, poorly fitted or top-dose-only effect; inactive means no such curve, though single readings can be large or run the other way.
Potency means the concentration at half of the fitted maximal effect.

The experiment in a line: qHTS for Inhibitors of the Aldehyde Dehydrogenase Family (ALDH1A2, ALDH1A3, ALDH2, ALDH3A1) (AID 2061307). Further: nearly all actives have a fitted effect of over 50% in size. On Potency: test system not described further here. Conditions: ALDH inhibition qHTS; series mostly up to 50.3 µM. In general terms: Quantitative high-throughput screening tests each substance at several concentrations.
As to `Cc1c(P(=S)(c2ccccc2)c2ccccc2)[n+]2ccccc2n1C/C=C/c1ccc(C(F)(F)F)cc1`, the Potency was 7.94 µM (active).
The result for `CCn1c(C(=O)NCCc2ccc(OC)cc2)cc2sccc21` reads 2.01 µM (active).
For `Nc1nc2c(s1)C(c1ccc(F)cc1Cl)CC(=O)N2` (stereo not given), the Potency was 4 µM (active).
With `CCn1nc(C)c(CNc2ccc(S(N)(=O)=O)cc2C#N)c1C` the entry was “inactive”; with `CCOc1ccc2[nH]c(=O)c(CN(Cc3nnnn3Cc3ccco3)C3CCCCC3)cc2c1`, 0.896 µM (active); with `O=C(NCc1ccccn1)c1ccc2nnc(-c3ccc(OC(F)(F)F)cc3)n2c1`, “inactive”.
In the case of `Cc1cnc(Cl)nc1NCc1ccc(-n2ccnn2)cc1`, the Potency entry was “inactive”.
Regarding `COC(=O)c1ccc(S(=O)(=O)N2CCC(c3nc4ccccc4s3)CC2)cc1`, the Potency result is “inactive”.
With `Cc1c(P(=S)(c2ccccc2)c2ccccc2)[n+]2ccccc2n1C/C=C/c1ccc(Br)cc1` the entry was “inactive”; with `O=C(CN1CCC(CCc2ccccc2)CC1)Nc1ccccc1`, 15.8 µM (active); with `O=C(NC1CCCC1)c1csc(N2CCN(c3cccc(Cl)c3)CC2)n1`, 3.16 µM (active).
Regarding `COC(=O)CC(=O)Nc1ccccc1C(=O)O`, the Potency result is “inactive”.
With `O=C1C=CC(=O)N1c1cccc(Br)c1` the figure was 0.0896 µM (active); with `Cc1cc(SCc2sc(-c3ccc(F)cc3)nc2C)ccc1OCC(=O)O`, “inactive”.
With `COc1cccc(N2CCN(C(=O)c3ccc4c(c3)N(C)C3CCCCCN3C4=O)CC2)c1` (stereo not given), the Potency entry is “inactive”.
With `Fc1cccc(F)c1CNCc1cccnc1-n1cccn1` the figure was 3.98 µM (active); with `Cc1ncccc1NC(=O)c1cccs1`, “inactive”; with `Cc1ccn2c(=O)c(C(=O)NC(C)c3ccccc3)c(O)nc2c1` (stereo not given), “inactive”.
The result for `O=C(Nc1cccc(S(=O)(=O)N2CCOCC2)c1)c1cc(-c2cccnc2)nc2ccccc12` reads “inactive”.
With `COc1cccc(-c2nc(CNc3cccc(C(C)=O)c3)cs2)c1` the figure was 10 µM (active).
For `O=C(Nc1ccc(S(=O)(=O)N2CCOCC2)cc1)c1ccc(CN2CCc3ccccc3C2)cc1`, the Potency result was “inactive”.
Regarding `COc1ccc(NC(=S)N=Nc2c(O)[nH]c3ccccc23)cc1`, the Potency result is “inactive”.
The result for `NS(=O)(=O)c1ccc(Nc2cn[nH]c2-c2cccc(-c3ccccc3)c2)cc1` reads “inactive”; that for `COc1ccc(-c2nnc(SCC(=O)Nc3ccc(C(C)=O)cc3)o2)cc1`, “inactive”; that for `O=C([C@@H](NS(=O)(=O)c1ccc2[nH]c(=O)ccc2c1)c1ccccc1)N(Cc1ccco1)Cc1cccs1`, “inactive”.
The result for `Fc1cc(Cn2cnc3ccccc32)ccc1Cl` reads 11.2 µM (active); that for `COc1cccc(N2CCN(c3ncnc4c3c(-c3ccccc3)cn4-c3cccc(C(F)(F)F)c3)CC2)c1`, “inactive”; that for `O=C(Nc1cc(S(=O)(=O)N2CCOCC2)ccc1N1CCCCC1)c1cc(-c2ccccn2)nc2ccccc12`, “inactive”.
As to `FC(F)(F)c1ccnn1-c1nc(-c2ccccc2Cl)cs1`, the Potency entry is “inactive”.
The result for `COc1ccc(-n2ncc3c2CCCC3NC(=O)c2cc(NC(C)=O)ccn2)cc1` (stereo not given) reads “inactive”.
The result for `O=C(Nc1ccccc1C(=O)Nc1cccc(C(F)(F)F)c1)c1ccc(Cl)cc1` reads “inactive”; that for `Cc1ccc(CNS(=O)(=O)c2ccc3c(c2)CN(C(=O)c2cccnc2)CC3)o1`, “inactive”.
The result for `COc1ccc(-c2nn(-c3ccccc3)cc2C(=O)Nc2ccccc2OC)cc1` reads “inactive”; that for `Cc1cccc(C)c1Nc1c(-c2ccccn2)nc2ccc(Cl)cn12`, “inactive”.
`COc1ccc(NC(=O)c2ccc3ccccc3n2)cc1S(N)(=O)=O`: the Potency entry is “inactive”.
The result for `Nc1nc2c(s1)C(c1ccccc1)CC(=O)N2` (stereo not given) reads 11.3 µM (active).
The result for `O=C1c2ccccc2-c2nnc(-c3ccncc3)cc21` reads “inactive”.
The result for `Fc1ccc(Cn2cnc3ccccc32)cc1F` reads 12.7 µM (active); that for `Cn1c(C(=O)O)cnc1-n1cc(Cc2ccc(S(N)(=O)=O)cc2)c(-c2ccccc2)n1`, “inactive”; that for `CNc1nc2c(s1)C(c1ccccc1Cl)CC(=O)N2` (stereo not given), 11.3 µM (active).
